Compounds with a hit are over-represented: about 0.88% of the library has one in this group of screens.
Six1-Eya2 blk – inhibitors of human Six1/Eya2 interaction. Q15475+O00167. AlphaScreen GST-Six1/His-Eya2 binding, biochemical; hits give low values. activity change, % (test concentration not listed). 360,000 tested, 0.56% active. AID 651725
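Six1/Eya2 binding was read as AlphaScreen signal after compounds were pinned into GST-Six1 plus His-tagged Eya2 (5X stock 250/500 nM) in pH 8.0 Tris/NaCl/TCEP buffer, beads added, then incubated 1 h, 37 C, dark.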
CtBP-E1A inh – inhibitors of CtBP/E1A interaction; activity change, % (test concentration not listed); AlphaScreen GST-E1A/His-CtBP binding, 1536-well; hits give low values; 340,000 tested, 0.49% active
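Homogeneous bead-based format: GST-tagged E1A captured on glutathione donor beads, His-tagged CtBP on nickel acceptor beads; compounds precede bead addition by 2 h at 37 °C.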
GRP78 ERSR act – ER stress response induction in glioma. U87-MG GRP78 promoter luciferase reporter, 16 h. Potency, µM, usual class: activators. 420,000 tested, 0.02% active; active = well fitted curve in the direction sought with a large enough effect; inconclusive = small, poorly fitted or top-dose-only effect, or another doubt; inactive = no such curve, though single readings can be large; an effect the other way counts as inactive or inconclusive; note: series mostly up to about 76 µM; nearly all actives have a fitted effect of over 35% in size
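Stably transfected U87-MG human glioma cells carrying a GRP78-based luminescent sensor were seeded at 1000 cells/well, pin-dosed with compounds and incubated 16 h. Luciferase reagent was then added, and end-point luminescence was read after 10 min at room temperature.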
Akt phos inh – Akt phosphorylation inhibition; AID 651550; 360,000 tested, 0.32% active; activity change, % for hits at 50 µM; Neuro2A IGF-stimulated pAkt S473 HTRF, 20 min; hits give low values; in the data active = activity change below about -80%; inconclusive = mostly about -51% to -80%
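Neuro2A cells in DMEM with 0.5% FBS, overnight at 37 deg C, given compound at single 50 µM final, then IGF (6 nM final) for 20 min at 37 deg C. Lysed; phospho-Akt Ser473 by HTRF after 24 h, 665/615 ratio.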
RGS4 inh – inhibitors of human regulator of G protein signaling 4. P49798. Transcreener GDP fluorescence polarization, RGS4-accelerated GTP hydrolysis. Potency, µM (titrated, usually from 114 µM), most hits filed as inhibitors. 390,000 tested, 0.039% active. AID 504845; active = well fitted curve in the direction sought with a large enough effect; inconclusive = small, poorly fitted or top-dose-only effect, or another doubt; inactive = no such curve, though single readings can be large; an effect the other way counts as inactive or inconclusive; note: nearly all actives have a fitted effect of over 75% in size
Target sequence (P49798 whole entry, looked up): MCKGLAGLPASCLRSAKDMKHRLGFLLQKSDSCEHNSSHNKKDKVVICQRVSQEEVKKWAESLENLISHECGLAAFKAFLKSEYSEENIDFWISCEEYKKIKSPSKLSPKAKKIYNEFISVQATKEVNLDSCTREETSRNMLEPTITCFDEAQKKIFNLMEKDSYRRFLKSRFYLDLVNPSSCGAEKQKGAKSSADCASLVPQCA
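MLSMR compounds (23 nl, pin-transferred) preincubated 10 min at room temperature with a 500nM (2x) first reagent, then RGS4 at 900nM (2x) plus Transcreener GDP mix added; fluorescence polarization (620/688 nm) read before and after 90 min at 30 °C.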
A number is an active result; - = inactive; ? = inconclusive; . = no result given; ! = not confirmed by another sample; [ ] = dose if it differs, or a comment. Cut-off read from the data, not from the text of the source, unless noted: active = activity change below about -65%; inconclusive = mostly about -30% to -63%; inactive = weaker than that.

SMILES	Six1-Eya2 blk	CtBP-E1A inh	GRP78 ERSR act	Akt phos inh	RGS4 inh
Cc1ccc(S(=O)(=O)N(C)CC(O)Cn2c3ccccc3c3ccccc32)cc1 (stereo not given)	-	-	-	-114%	-
Cc1cc(C(=O)N/N=C/c2cc(Br)ccc2OC(=O)c2ccccc2)n[nH]1	?	-67	-	-	-
O=C(N/N=C/c1cc(Br)ccc1OC(=O)c1ccc(Br)cc1)c1ccncc1	-79	-91	-	-	-
COC(=O)CC1C(=O)NCCN1C(=O)CN1Cc2ccccc2OC(c2ccccc2)C1 (stereo not given)	.	.	-	.	.
CN(C)c1ccc(N=Nc2ccccc2C(=O)OCC(=O)Nc2ccccc2C(F)(F)F)cc1	-71	-	-	-	-
Cc1c(C(=O)N(C)C2CCOC2)sc2ncnc(NCc3ccc4c(c3)OCO4)c12 (stereo not given)	.	.	-	.	.
COc1ccccc1NC(c1cccnc1)c1ccc2cccnc2c1O (stereo not given)	-79	-78	-	-	?
CCn1ccnc1CNCc1cn(-c2cc(C)ccc2C)nc1-c1ccccc1	-81.7	.	-	-	-
Cc1ccc2c(c1)CN(CCNC(=O)c1cccc(Cn3cccn3)c1)CC(C)O2 (stereo not given)	.	.	-	.	.
COc1cccc(-c2ccnc(-n3ncc(C(=O)NCC(C)(C)CN(C)C)c3C)n2)c1	.	.	-	.	.
Cc1cnc(-n2ncc(C(=O)NCCN3CCOCC3)c2C2CC2)nc1-c1cccs1	.	.	-	.	.
CC(C)c1c(C(=O)N2CCN(CCO)CC2)cnn1-c1nccc(-c2cccs2)n1	.	.	-	.	.
COc1ccccc1C1/C(=C(/O)c2ccccc2)C(=O)C(=O)N1CC(C)O (stereo not given)	-	-	-	-	-
CN1CCN(S(=O)(=O)c2cccc(C(=O)Nc3sccc3C(N)=O)c2)CC1	-77	-80	-	-	-
COc1ccc(N2CCN(C(=O)CSc3nnc(-c4cc5ccccc5cc4O)n3C)CC2)cc1	?	?	-	-	-
CCCCn1c(NCCC)nc2c1c(=O)[nH]c(=O)n2C	-	-	-	-	-
COc1ccc(N=Nc2nc3ccc(Br)cc3n2C)cc1	?	-	-	-106%	-
Fc1ccc2[nH]c3c(N4CCN(c5ccccc5)CC4)ncnc3c2c1	?	?	-	-90%	-
O=C(N/N=C/c1ccccc1[N+](=O)[O-])c1ccc2c(c1)OCCO2	-	-	-	-	-
O=S(=O)(NCCNCC=Cc1ccc(Br)cc1)c1cccc2cnccc12	.	.	-	.	.
C=CCn1c(C)c(C(C)=O)c(N2CCN(c3ccccc3)CC2)nc1=S	-	-	-	-105%	-
CN(C)c1ccc(N=Nc2ccccc2Br)cc1	-87	-90	-	-	-
O=C(Nc1nc(-c2ccccn2)cs1)c1ccc([N+](=O)[O-])o1	-73	-92	-	-	?
N#Cc1c(=O)c2nc(NCCCO)ncc2n2c(=O)c3ccccc3[nH]c12	?	?	-	-	-
CCOC(=O)C1CCCN(C(=O)c2cnn(-c3ncc4c(n3)-c3ccccc3CC4)c2C)C1 (stereo not given)	.	.	-	.	.
SMILES	Six1-Eya2 blk	CtBP-E1A inh	GRP78 ERSR act	Akt phos inh	RGS4 inh
Cc1cc(=S)nc(-c2ccccn2)[nH]1	-85	-69	-	-	-
Nc1ccc2nc(-c3ccccn3)[nH]c2c1	-75	-70	-	-	-
O=C(N/N=C/c1cc([N+](=O)[O-])ccc1O)c1ccncc1	-90	.	-	-	-
C=CCn1c(SC(C)C#N)nc2ccccc2c1=O (stereo not given)	.	.	-	.	-
Cc1ccc(N(CCC#N)C(=O)CSc2nc3ccccc3c(=O)[nH]2)cc1	-	-	-	-	-
COCC(=O)Nc1cc(C(=O)N2CC3(C)CC2CC(C)(C)C3)c2c(c1)nc(-c1ccncc1)n2C (stereo not given)	.	.	-	.	.
CCOC(=O)C1CCCN(Cc2nc(N)nc(Nc3ccccc3)n2)C1 (stereo not given)	-	-	-	-96%	-
CCOC(=O)c1c(-c2ccco2)csc1N	-	-	-	-124%	-
Cc1cc(C(=O)NCc2nnc3n2CCN(Cc2ccc(F)cc2F)CC3)c(C)o1	.	.	-	.	.
COc1cc(C2C(C#N)=C(N)N(Nc3ccccc3)C3=C2C(=O)CC(C)(C)C3)ccc1OCc1cccc(F)c1 (stereo not given)	-	-	-	-92%	-
Cc1ccc(S(=O)(=O)N(C)C[C@H]2Oc3c(NC(=O)Nc4cccc5ccccc45)cccc3C(=O)N([C@@H](C)CO)C[C@@H]2C)cc1	-71	-75	-	-	-
Cc1cc(NC(=O)c2ccccc2Cl)no1	-	-	-	-104%	-
CCOC(=O)c1sc(NC(=O)CN(CC)CC)c(C(=O)OCC)c1C	-	-	-	-81%	-
COc1ccc(-c2ccc(C(=O)NCC3Cc4cccc(-c5nc(C)cnc5C)c4O3)o2)cc1 (stereo not given)	.	.	-	.	.
Cc1cc(C(=O)c2ccccc2)cc(C)c1O	-86	-	-	-	-

Screens from PubChem.
